Experimental findings from PubChem BioAssay are described below.

Test [1] can be described thus: reducers of endogenous Her2 protein level, primary screen, SKBR3 breast tumor cells, AlphaScreen, ATP viability (AID 461;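 active means Her2 level under about 52% in both replicate screens, with viability over 70% of control, limit read from the data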;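 on Her2 level: lower value means less Her2 protein in the cells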;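 on viability: percent of carrier control wells set as 100% viability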). To be noted: 18-24 h, measured here: SKBR3 viability, ATP luminescence, at 10 µM. For orientation: In Alpha technology, singlet oxygen from a donor bead excites a nearby acceptor bead.
For test [2], the target named is Receptor tyrosine-protein kinase erbB-2 (Homo sapiens) (UniProt P04626). The test is described as above. To be noted: 18-24 h, at 10 µM, stronger effect = lower value.
Test [3] in a line: SK-BR-3 cell growth inhibitors, pilot screen, 24 h, human (AID 572;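 active means viability at or below 10% of carrier control in both of two separate runs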;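 further: compound exposure lasted between 18 and 24 h rather than exactly 24 h; 100% = carrier-treated control wells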). To be noted: SK-BR-3 viability, CellTiter-Glo luminescence, at 10 µM, stronger effect = lower value. On the technique in general: In ATP-based viability assays light output follows the ATP content of the culture.
Test [4] in a line: HUVEC growth inhibition – cell-based, human, primary screen (AID 575;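 active means viability at or below 30% in both replicate assays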;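 further: 100% = median of untreated cell wells with 0.1% DMSO on each plate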). To be noted: HUVEC proliferation, CellTiter-Glo luminescence, 72 h; at 10 µM; stronger effect = lower value.
A short description of test [5]: growth inhibitors of H69AR lung tumor, primary screen, human, duplicate replicates (AID 580;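 active means viability at or under a set limit in both replicates, limit being median viability minus 3 SD, cut at about 48% in these data, passing the limit was not always enough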;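 further: 100% = mean luminescence of untreated wells and 0% = no signal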). To be noted: H69AR lung tumor cells viability, ATP luminescence, 72 h; at 10 µM; stronger effect = lower value.
A short description of test [6]: reversal of MRP1-mediated doxorubicin resistance, pilot screen, H69AR cells, doxorubicin co-treatment (AID 601;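 active means viability loss from added drug above about 55%, and viability with drug at most 40%, in both replicates, limit read from the data, passing the limit was not always enough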). To be noted: CellTiter-Glo, 72 h, at 10 µM; for differential viability (reversal): stronger effect = higher value.
A short description of test [7]: 384-well plate pilot, post-Golgi transport modulator project, inhibition of yeast transport mutant growth (AID 636; in the data active means inhibition above about 31%). To be noted: absorbance 615 nm, about 18 h, stronger effect = higher value.
Test [8] is described as follows: growth suppression of yeast trafficking mutant, preliminary HTS, modulators of trafficking downstream of Golgi apparatus project, 1536-format plate, OD 615 nm (AID 637; in the data active means inhibition above about 30%). To be noted: yeast transport mutant growth, absorbance 615 nm, 18 h; stronger effect = higher value.
A short description of test [9]: OD615 S. cerevisiae growth inhibition, permissive medium, pilot counter-assay, permissive growth control for S. cerevisiae lifespan shortening project (AID 705). To be noted: OD615, 24 h, at 10 µM, stronger effect = higher value.
Test [10] in a line: Restrictive medium S. cerevisiae growth inhibition, OD615, pilot screen of yeast lifespan reduction project, restrictive growth control (AID 706;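 active means growth inhibition above a set limit, 3 SD over mean compound inhibition, in both replicates, cut at about 43% in these data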;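 further: modified DeaD lifespan yeast strain shifted to restrictive glucose medium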). To be noted: OD615, 48 h, at 10 µM, stronger effect = higher value.
Test [11] is described as follows: viability gain of MRP-1-high H69AR cells under doxorubicin, pilot screen, MRP-1 activator project, CellTiter-Glo, duplicate (AID 807;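 active means viability increase at or above a cutoff of the median across tested compounds plus 3 SD, cut at about 8.5% in these data, passing the limit was not always enough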;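 further: compound pretreatment 18-22 h then 72 h combined with doxorubicin; 0% = doxorubicin alone and 100% = vehicle without doxorubicin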). To be noted: H69AR viability with doxorubicin, CellTiter-Glo luminescence; at 10 µM; stronger effect = higher value.
The nature of test [12]: growth suppression of beta-catenin knockout HCT116, pilot screen, human colon tumor cells (AID 823;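 active means cell viability at or below a set limit in both duplicate runs, the limit being the all-compound median minus 4 SD, cut at about 23% in these data, passing the limit was not always enough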;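 further: 0% = wells killed by 20 µM Hyamine and 100% = untreated DMSO cell wells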). To be noted: CellTiter-Glo, 60 h, at 10 µM, stronger effect = lower value.
Test [13] is described as follows: growth suppression of PTEN-deleted HCT116, pilot screen, cell-based, HCT116 clonal line, CellTiter-Glo (AID 824;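 active means viability at or below 27.92% in each of two runs, the all-compound median minus 4 SD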;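 further: 0% = 20 µM Hyamine control and 100% = vehicle cell control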). To be noted: 60 h, at 10 µM, stronger effect = lower value.
A short description of test [14]: inhibitors of the yeast RAM network, pilot screen, dse1pr::URA3 reporter, 5-FOA selection (AID 869;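 active means inhibition over a set limit, the all-compound mean plus 3 SD, in both replicate runs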;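 further: 0% = DMSO wells with no growth and 100% = 10 µM 1-NA-PP1 with full growth; RAM network block rescues cells from 5-FOA so hits raise OD615 growth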). To be noted: S. cerevisiae dse1pr::URA3 5-FOA growth, OD615, 2 d; at 10 µM; stronger effect = higher value; strain carries analog-sensitive mutant Cbk1 kinase.
Test [15] is described as follows: RAM signaling pathway blockade in yeast – S. cerevisiae, Pdr1DBD-CYC8 efflux-inhibited sensitized strain, primary screen (AID 1298;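 active means RAM network inhibition above 8.4% in each of two replicates, 3 SD over the compound average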;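 further: 0% = DMSO untreated cells without growth and 100% = 10 µM 1-NA-PP1 full growth; higher means more yeast growth rescued from 5-FOA killing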). To be noted: S. cerevisiae cbk1-as DSE1-URA3 strain, 5-FOA growth OD615, 2 d; at 50 µM; stronger effect = higher value.
[16] abbreviates: H69AR cells + 2 uM doxorubicin, measured here: viability with 2 uM doxorubicin, stronger effect = lower value.
Setting [17] is: H69AR cells, compound alone cytotoxicity.

Broadly, the viability is a read-out of living cells in per cent, often relative to untreated cells. The term inhibition denotes the relative decrease from the control value, in per cent.

Inconclusive results are not listed. Calls of active or inactive are those of the source.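 How the source made its calls, unless noted: active means growth inhibition above 25% in both replicates, a cutoff set 3 SD above the mean; inconclusive means above 25% in only one replicate; inactive means the rest.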

Receptor tyrosine-protein kinase erbB-2 (Homo sapiens), sequence (P04626 whole entry, looked up): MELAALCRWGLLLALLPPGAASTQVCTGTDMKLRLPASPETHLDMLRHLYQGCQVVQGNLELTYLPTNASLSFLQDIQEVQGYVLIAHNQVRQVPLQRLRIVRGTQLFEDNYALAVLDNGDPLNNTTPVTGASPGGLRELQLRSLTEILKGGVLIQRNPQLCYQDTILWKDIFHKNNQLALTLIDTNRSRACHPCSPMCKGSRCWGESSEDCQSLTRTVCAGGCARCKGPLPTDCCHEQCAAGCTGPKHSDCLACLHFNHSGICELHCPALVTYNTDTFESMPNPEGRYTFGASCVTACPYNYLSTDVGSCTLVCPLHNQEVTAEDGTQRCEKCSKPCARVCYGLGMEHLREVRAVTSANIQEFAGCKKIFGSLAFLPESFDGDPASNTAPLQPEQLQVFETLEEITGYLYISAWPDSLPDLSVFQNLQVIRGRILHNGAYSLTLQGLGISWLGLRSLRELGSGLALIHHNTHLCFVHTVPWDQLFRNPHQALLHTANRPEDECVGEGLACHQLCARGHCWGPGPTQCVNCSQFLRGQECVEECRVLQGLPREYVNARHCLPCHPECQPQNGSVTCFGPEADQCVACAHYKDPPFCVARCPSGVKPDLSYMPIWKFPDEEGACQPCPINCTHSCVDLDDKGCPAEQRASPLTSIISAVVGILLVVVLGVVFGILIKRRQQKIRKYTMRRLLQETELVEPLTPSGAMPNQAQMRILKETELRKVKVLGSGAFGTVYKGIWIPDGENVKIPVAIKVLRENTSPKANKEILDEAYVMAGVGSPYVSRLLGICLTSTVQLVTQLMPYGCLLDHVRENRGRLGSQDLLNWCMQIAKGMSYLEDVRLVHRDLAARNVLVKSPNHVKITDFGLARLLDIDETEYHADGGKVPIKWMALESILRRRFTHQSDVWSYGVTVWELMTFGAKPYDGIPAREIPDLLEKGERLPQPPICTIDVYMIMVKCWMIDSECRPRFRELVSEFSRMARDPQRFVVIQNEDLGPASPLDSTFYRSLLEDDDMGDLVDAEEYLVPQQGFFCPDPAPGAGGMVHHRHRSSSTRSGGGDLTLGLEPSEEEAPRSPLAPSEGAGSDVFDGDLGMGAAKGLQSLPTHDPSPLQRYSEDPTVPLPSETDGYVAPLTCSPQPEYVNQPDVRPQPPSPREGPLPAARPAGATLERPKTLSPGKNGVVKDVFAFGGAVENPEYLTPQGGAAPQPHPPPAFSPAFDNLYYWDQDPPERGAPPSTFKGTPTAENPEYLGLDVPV

Take `CCN1CCN(c2nc(C)nc3c2sc(=S)n3C)CC1`: the viability was 100% in test [1]; 100% (inactive) in test [3]; 69.6% (inactive) in [4]; 90% (inactive) in test [5]; 91.3% in test [6] (setting [16]); 90% in [6] (setting [17]). In addition, the viability in test [12] was 102% (inactive); in test [13], 92.6% (inactive). For the same compound, the Her2 level in [2] is 104% (inactive). Also, the differential viability (reversal) in test [6] (H69AR cells + 2 uM doxorubicin) was -1.33% (inactive). The inhibition was -3.73% (inactive) in test [7], 0.5% (inactive) in test [8] and 1.04% (inactive) in test [14]. Moreover, the growth inhibition in [9] was -11.2% (inactive); in [10], -5.22% (inactive). Besides, the viability increase in [11] is -2.66% (inactive). In addition, the RAM network inhibition in [15] was 1% (inactive).
Take `Cc1cc(N=Cc2cc(Br)ccc2O)no1`: the viability in test [1] is 108%; in [3] it was 108% (inactive); in [4], 74.4% (inactive); in test [5], 73.1% (inactive); in test [6] (setting [16]) it was 102%; in test [6] (setting [17]), 73.1%. For the same compound, the viability in test [12] is 90.8% (inactive); in test [13] it was 95.8% (inactive). Besides, the Her2 level in [2] was 118% (inactive). Also, the differential viability (reversal) in test [6] (H69AR cells + 2 uM doxorubicin) was -28.9% (inactive). Besides, the values for the inhibition in [7], in test [8] and in test [14] were -3.72% (inactive), -6.67% (inactive) and 0.26% (inactive), respectively. Also, the growth inhibition in test [9] was -13% (inactive); in test [10], -22.7% (inactive). In test [11], the viability increase was -2.84% (inactive). The RAM network inhibition in test [15] was -1.15% (inactive).
As to `CC1=C(C(N)=O)C(c2ccncc2)n2nc(-c3ccccc3Cl)nc2N1` (stereo not given), the viability in [1] is 96%; in test [3], 96% (inactive); in test [4], 90.1% (inactive); in test [5], 100% (inactive); in test [6] (setting [16]), 86.9%; in [6] (setting [17]) it was 100%. Also, the values for the viability in [12] and in [13] were 94% (inactive) and 98.8% (inactive), respectively. The Her2 level in [2] is 96.5% (inactive). For the same compound, the differential viability (reversal) in test [6] (H69AR cells + 2 uM doxorubicin) is 13.3% (inactive). Besides, the inhibition is 0.53% (inactive) in [7], -3.11% (inactive) in [8] and 1.56% (inactive) in [14]. Also, the growth inhibition is -8.2% (inactive) in test [9] and 6.52% (inactive) in test [10]. In [11], the viability increase was -0.22% (inactive). Also, the RAM network inhibition in test [15] was -0.11% (inactive).
For the compound `COCCn1c(=N)c(C(=O)NCCc2ccccc2)cc2c(=O)n3cccc(C)c3nc21`, the viability in test [1] was 63.5%; in [3], 63.5% (inactive); in test [4], 86.6% (inactive); in [5], 92.5% (inactive); in test [6] (setting [16]), 76.8%; in [6] (setting [17]), 92.5%. In addition, the viability in [12] is 66.8% (inactive); in [13] it was 68.5% (inactive). Also, the Her2 level in [2] was 69% (inactive). Further, in [6] (H69AR cells + 2 uM doxorubicin), the differential viability (reversal) was 15.7% (inactive). Besides, the inhibition in test [7] is -0.38% (inactive); in [8], -8.83% (inactive); in test [14] it was 0.64% (inactive). In addition, the growth inhibition was 1.32% (inactive) in test [9] and -10.6% (inactive) in test [10]. For the same compound, the viability increase in [11] is -4.45% (inactive). Further, the RAM network inhibition in test [15] is 0.2% (inactive).
As for `Cc1cc(C)n2nc(SCc3nc4ccccc4[nH]3)nc2n1`, the viability in test [1] was 87.5%; in test [3], 87.5% (inactive); in test [4], 98.3% (inactive); in [5], 95.7% (inactive); in test [6] (setting [16]) it was 87.2%; in test [6] (setting [17]) it was 95.7%. In addition, the viability in test [12] was 91.2% (inactive); in [13], 95.5% (inactive). Moreover, the Her2 level in test [2] was 81% (inactive). In addition, the differential viability (reversal) in test [6] (H69AR cells + 2 uM doxorubicin) is 8.56% (inactive). Further, the inhibition in test [7] is 2.13% (inactive); in test [8] it was 3.28% (inactive); in [14] it was 1.77% (inactive). Further, the growth inhibition is -5.58% (inactive) in test [9] and 15.5% (inactive) in test [10]. In addition, the viability increase in test [11] is -2.9% (inactive). In addition, the RAM network inhibition in [15] was 1.24% (inactive).
